Experimental findings from PubChem BioAssay are described below.

Values without a mark were called inactive.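 Rule for the calls, unless noted: active = inhibition at or above 50% at 10 µM; inactive = inhibition below 50%.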

The nature of one assay: loss of swimming-algae plug formation – whole organism, Chlamydomonas reinhardtii, WT vs cilia-less mutant, absorbance, 96-well, primary screen (AID 463189;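 active = inhibition at or above 50% relative to wild type and mutant plate controls; inactive = inhibition below 50%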;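 note: 0% = wild type cc124 cells in DMSO and 100% = ciliumless bld1 mutant cells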). The settings on record: Chlamydomonas reinhardtii gravitaxis, OD600 absorbance, 2 days; at 10 µM; stronger effect = higher value.
The term inhibition denotes the drop in the measured response relative to a control, in per cent. In the case of `N#CC1=C(N)OC2=C(C(=O)CCC2)C1CCc1ccccc1` (stereo not drawn), the inhibition was 33.2%.
On the same count and under the same terms, the value for `CC(=N\O)/C(CN(C)C)=N/O` was -6.2%; that for `CCOC(=O)C1/C(=N\O)CC(C)(O)C(C(=O)OCC)C1c1ccc(N(C)C)cc1` (stereo not drawn) was 0.652%; that for `CCOc1cc(C2Nc3ccccc3C(=O)N2c2ccccc2OC)ccc1O` (stereo not drawn) was 2.2%.
On the same count and under the same terms, the value for `CCOC(=O)C1=C(N)c2ccccc2CC1C(C)C` (stereo not drawn) was 36%; that for `CCOc1ccc2nc(SCC(=O)Nc3ncccn3)[nH]c2c1` was 10.6%; that for `O=C(CCN1C(=O)c2ccccc2C1=O)OCN1C(=O)c2ccccc2C1=O` was 1.44%.
Take `CCOC(=O)Cc1nnc(Nc2cccc(O)c2)c2ccccc12`: the inhibition was -9.07%.
Regarding `Cc1cc(/C=N\O)c(C)n1-c1ccncc1`, the inhibition was 19.4%.
`Cc1ccc(NC(=O)CSC2=C(C#N)C(c3ccc4c(c3)OCO4)CC(=O)N2)cc1C` (stereo not drawn): the inhibition is 25.6%.
Same read-out and setting: the value for `CC1(C2(O)CC(c3ccccc3)ON2)CCCCC1` (stereo not drawn) was 9.38%; that for `COc1ccc(Cn2c(N)c(C#N)c3nc4ccccc4nc32)cc1OC` was 2.2%; that for `Cc1nnc(SCC(=O)N2CCC(C(N)=O)CC2)s1` was 29.5%.
The same measure, in the same setting: with `C=CCn1c(SCC(=O)c2ccccc2)nnc1-c1ccc2c(c1)OCO2` the figure was -7.63%; with `CC(C)(C)c1ccc(O)c(N)c1`, 15.7%.
Still for that read-out and setting: the value for `CC(=O)Nc1ccc(-c2cc3ccccc3o2)cc1` was 17.4%.
Regarding `COC(=O)c1ccccc1NC(=O)CSc1nnc(-c2ccncc2)o1`, the inhibition is 4.81%.
Consider `Cc1c(C=NCCOCc2ccccc2)cnn1C`, for which the inhibition is -6.27%.
Same read-out and setting: the value for `CCS(=O)(=O)CCn1c([N+](=O)[O-])cnc1C` was 19%; that for `Cc1ccc(-n2c(N)c(C(N)=O)sc2=S)cc1` was 21.1%.
With `CCN(CC)CCOC(=O)C1(c2ccc(OC)c(OC)c2)CCCC1`, the inhibition is 0.789%.
Same read-out and setting: the value for `CCN(CC)C(=O)c1sc2nc(-c3cccs3)cc(-c3cccs3)c2c1N` was 15.5%; that for `COc1ccc(/C(O)=C2/C(=O)C(=O)N(CCN(C)C)C2c2ccccn2)cc1OC` (stereo not drawn) was -0.28%.
Regarding `CC1(C(=O)CSc2nc3ccccc3s2)CCC(=O)O1` (stereo not drawn), the inhibition is 6.36%.
On the same count and under the same terms, with `O=C(O)CC1Sc2nc3ccccc3n2C1=O` (stereo not drawn) the figure was 27.7%.
With `CC(=O)Nc1ccc(Oc2ccc3nc(C)[nH]c3c2)cc1`, the inhibition was 5.53%.
On the same count and under the same terms, with `CC(C)c1nc(NCC2CCCO2)c(C#N)c2c1COC(C)(C)C2` (stereo not drawn) the figure was -3.7%; with `N#Cc1nc(COc2ccc(Br)cc2)oc1N1CCCC1`, -0.7%; with `CCCC1Cc2c(sc3ncnc(N)c23)CO1` (stereo not drawn), 1.24%.
On to `Cc1nc(Sc2cccn2C)c(C(F)(F)F)c(=O)[nH]1`, for which the inhibition was 12.2%.
The same measure, in the same setting: with `COC(=O)c1cc(Br)c(=O)n(-c2nccs2)c1` the figure was 6.75%; with `Cc1ccc(SCc2[nH]nc3c2C(c2ccc(C)o2)C(C#N)=C(N)O3)cc1` (stereo not drawn), 25.7%; with `COc1cccc(C2C(C(=O)c3cc4ccccc4o3)=C(O)C(=O)N2CCN(C)C)c1OC` (stereo not drawn), 20.6%.
Same read-out and setting: the value for `Cc1cc(C)n(CC2CC(=O)N(c3ccc(Cl)c(Cl)c3)C2=O)n1` (stereo not drawn) was -1.93%.
In the case of `CN1CCN(c2nc3c(c(=O)n(C)c(=O)n3C)n2Cc2cccc3ccccc23)CC1`, the inhibition is 28.5%.
Same read-out and setting: with `CC(C)C(=O)N1CCN(c2nc(-c3ccccc3)c3c(c2C#N)CCCC3)CC1` the figure was 5.67%; with `CCSc1nc(O)c(C2OC(=O)c3c2ccc(OC)c3OC)c(=O)n1-c1ccccc1` (stereo not drawn), -7.19%.
The same measure, in the same setting: with `COc1cccc(NC(=O)CC2SC(=Nc3ccccc3)NC2=O)c1` (stereo not drawn) the figure was 32.2%; with `Cc1nnc(NCc2n[nH]c(=O)c3ccccc23)c2ccccc12`, -15.8%.

The nature of the next assay: blockers of RIG-like receptor reporter activation – cell-based, Sendai virus stimulus, luciferase, 10K MLSCN set, TLR/RLR signaling modifier project, primary screen (AID 602276).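 Note: firefly luciferase from ISG56 promoter only with Renilla not read in this screen; 0% = Sendai virus plus DMSO and 100% = medium plus DMSO without virus.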 The settings on record: HEK293 RL24 IRF3 luciferase reporter, at 10 µM, stronger effect = higher value. For orientation: A reporter such as luciferase makes a cellular process visible.
For `N#CC1=C(N)OC2=C(C(=O)CCC2)C1CCc1ccccc1` (stereo not drawn), the inhibition is 7.7%.
On the same count and under the same terms, the value for `CC(=N\O)/C(CN(C)C)=N/O` was -13.1%; that for `CCOC(=O)C1/C(=N\O)CC(C)(O)C(C(=O)OCC)C1c1ccc(N(C)C)cc1` (stereo not drawn) was 10.4%; that for `CCOc1cc(C2Nc3ccccc3C(=O)N2c2ccccc2OC)ccc1O` (stereo not drawn) was -2.55%.
Still for that read-out and setting: the value for `CCOC(=O)C1=C(N)c2ccccc2CC1C(C)C` (stereo not drawn) was 17.7%.
The same measure, in the same setting: with `CCOc1ccc2nc(SCC(=O)Nc3ncccn3)[nH]c2c1` the figure was -10.6%; with `O=C(CCN1C(=O)c2ccccc2C1=O)OCN1C(=O)c2ccccc2C1=O`, -10.1%.
Take `CCOC(=O)Cc1nnc(Nc2cccc(O)c2)c2ccccc12`: the inhibition is 0.504%.
As for `Cc1cc(/C=N\O)c(C)n1-c1ccncc1`, the inhibition was 20.1%.
Turning to `Cc1ccc(NC(=O)CSC2=C(C#N)C(c3ccc4c(c3)OCO4)CC(=O)N2)cc1C` (stereo not drawn), the inhibition was -18.5%.
The same measure, in the same setting: the value for `CC1(C2(O)CC(c3ccccc3)ON2)CCCCC1` (stereo not drawn) was 2.61%.
On the same count and under the same terms, the value for `COc1ccc(Cn2c(N)c(C#N)c3nc4ccccc4nc32)cc1OC` was 15.4%; that for `Cc1nnc(SCC(=O)N2CCC(C(N)=O)CC2)s1` was 7.88%; that for `C=CCn1c(SCC(=O)c2ccccc2)nnc1-c1ccc2c(c1)OCO2` was -8.67%.
Still for that read-out and setting: the value for `CC(C)(C)c1ccc(O)c(N)c1` was 8.96%; that for `CC(=O)Nc1ccc(-c2cc3ccccc3o2)cc1` was -24.7%; that for `COC(=O)c1ccccc1NC(=O)CSc1nnc(-c2ccncc2)o1` was 5.8%.
Regarding `Cc1c(C=NCCOCc2ccccc2)cnn1C`, the inhibition is 11.7%.
On the same count and under the same terms, with `CCS(=O)(=O)CCn1c([N+](=O)[O-])cnc1C` the figure was -12.7%; with `Cc1ccc(-n2c(N)c(C(N)=O)sc2=S)cc1`, 2.77%; with `CCN(CC)CCOC(=O)C1(c2ccc(OC)c(OC)c2)CCCC1`, 13.2%.
Still for that read-out and setting: the value for `CCN(CC)C(=O)c1sc2nc(-c3cccs3)cc(-c3cccs3)c2c1N` was 20.8%; that for `COc1ccc(/C(O)=C2/C(=O)C(=O)N(CCN(C)C)C2c2ccccn2)cc1OC` (stereo not drawn) was -0.634%; that for `CC1(C(=O)CSc2nc3ccccc3s2)CCC(=O)O1` (stereo not drawn) was 6.48%.
The same measure, in the same setting: with `O=C(O)CC1Sc2nc3ccccc3n2C1=O` (stereo not drawn) the figure was 13.8%; with `CC(=O)Nc1ccc(Oc2ccc3nc(C)[nH]c3c2)cc1`, -8.22%.
Take `CC(C)c1nc(NCC2CCCO2)c(C#N)c2c1COC(C)(C)C2` (stereo not drawn): the inhibition is 20.5%.
On the same count and under the same terms, with `N#Cc1nc(COc2ccc(Br)cc2)oc1N1CCCC1` the figure was 12.8%.
Same read-out and setting: with `CCCC1Cc2c(sc3ncnc(N)c23)CO1` (stereo not drawn) the figure was -2.55%; with `Cc1nc(Sc2cccn2C)c(C(F)(F)F)c(=O)[nH]1`, 13.1%.
Take `COC(=O)c1cc(Br)c(=O)n(-c2nccs2)c1`: the inhibition is -0.165%.
Take `Cc1ccc(SCc2[nH]nc3c2C(c2ccc(C)o2)C(C#N)=C(N)O3)cc1` (stereo not drawn): the inhibition was -13.7%.
Same read-out and setting: with `COc1cccc(C2C(C(=O)c3cc4ccccc4o3)=C(O)C(=O)N2CCN(C)C)c1OC` (stereo not drawn) the figure was 9.6%; with `Cc1cc(C)n(CC2CC(=O)N(c3ccc(Cl)c(Cl)c3)C2=O)n1` (stereo not drawn), -1.21%.
Same read-out and setting: the value for `CN1CCN(c2nc3c(c(=O)n(C)c(=O)n3C)n2Cc2cccc3ccccc23)CC1` was 9.16%.
The same measure, in the same setting: the value for `CC(C)C(=O)N1CCN(c2nc(-c3ccccc3)c3c(c2C#N)CCCC3)CC1` was -7.38%.
For the compound `CCSc1nc(O)c(C2OC(=O)c3c2ccc(OC)c3OC)c(=O)n1-c1ccccc1` (stereo not drawn), the inhibition was 13.8%.
In the case of `COc1cccc(NC(=O)CC2SC(=Nc3ccccc3)NC2=O)c1` (stereo not drawn), the inhibition is -8.37%.
With `Cc1nnc(NCc2n[nH]c(=O)c3ccccc23)c2ccccc12`, the inhibition was 4.22%.
